Reference: PubChem BioAssay AID904 (National Center for Advancing Translational Sciences (NCATS), 2007)
Hit rate of the full screen: of about 55,000 compounds, about 530 (0.96%) were called active. Inconclusive results (about 7%) are left out. The call rests on the fitted dose curve; in most records, active means well fitted cell-killing curve with a large enough effect; inconclusive means small, poorly fitted or top-dose-only effect; inactive means no such curve, though single readings can be large or run the other way. Shown is part of a subset that was picked to be rich in actives.

assay: qHTS Screen for Compounds that Selectively Target Cancer Cells with p53 Mutations: Cytotoxicity of p53 Null Cells at the Nonpermissive Temperature; conditions: H1299 p53-null (neo) cells, 39C, ATPlite viability, 24 h; series mostly up to 46.1 µM; activity, negative = cell killing: at the top concentration; further: nearly all actives have a fitted effect of over 50% in size;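 on activity, negative = cell killing: 0% = DMSO only and -100% = full killing by 100 µM tamoxifen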
How it was run: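 Cells seeded at 600/well, 37C overnight. Compound added (up to 46 uM), plates shifted to 39C for 24 hr. ATPlite added, luminescence read after 20 min at room temperature.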
Potency means the concentration at half of the fitted maximal effect.

SMILES	activity, negative = cell killing	Potency
Cc1ccccc1-n1c(C)cc(/C=C2\NC(=O)NC2=O)c1C	–	8.91 µM (active)
Cc1ccc(S(=O)(=O)N2CCN(CC(=O)N/N=C/c3cc([N+](=O)[O-])ccc3Cl)CC2)cc1	17.1% (inactive)	–
CCOC(=O)c1nc(Nc2ccc(C(=O)OC)cc2)c2ccccc2n1	2.12% (inactive)	–
Cc1ccc2[nH]cc(CCCN3C(=O)c4ccccc4C3=O)c2c1	-0.898% [at 1.84 µM] (inactive)	–
Cc1ccc(CCNC(=O)c2ccc(CS(=O)(=O)Cc3cccc(C)c3)o2)cc1	14.9% (inactive)	–
Cc1cccc(NC(=O)CSc2ncc(-c3ccccc3)[nH]2)c1C	0.286% (inactive)	–
O=C(CSc1nc2c(c(=O)[nH]1)CN(Cc1ccc(F)cc1)CC2)Nc1ccccc1Cl	-2.2% (inactive)	–
CCCCOc1ccc(CN2C(=O)C(=O)c3cc(Br)cc(C)c32)cc1OC	–	11.2 µM (active)
CN(Cc1ccccc1)C(=O)COC(=O)c1ccccc1Nc1ccccc1	-8.55% [at 1.84 µM] (inactive)	–
Cc1ccccc1-c1nc2scc(CCNC(=O)C(=O)Nc3ccc(F)cc3F)n2n1	-1.2% (inactive)	–
CCc1nnc(SCc2nc(-c3cccc(C)c3)oc2C)c2cc3sc(C)cc3n12	-17.9% (inactive)	–
Cc1cccc(-n2c(=O)c3c(c4cc(C)ccc4n3C)n(CC(=O)Nc3ccccc3Cl)c2=O)c1	-3.24% (inactive)	–
Cc1cc(C)cc(-n2c(SCC(=O)NCC3CCCO3)nc3c([nH]c4ccccc43)c2=O)c1 (centres undefined)	3.52% (inactive)	–
Cc1ccc(CSc2nc3cccnc3n2Cc2ccc(C(=O)NC3CC3)cc2)cc1	–	3.16 µM (active)
CCC(CC)c1nn2cc(-c3ccccc3)nc2s1	–	7.94 µM (active)
Cc1nc2sc(C)c(C)n2c(=O)c1S(=O)(=O)NCCc1ccc(Cl)cc1	-2.74% (inactive)	–
CCc1ccccc1NC(=O)Cn1c(=O)n(-c2cccc(C)c2)c(=O)c2c1c1cc(OC)ccc1n2C	17.9% (inactive)	–
N#Cc1c(-c2ccc(F)cc2)cc(C2CC2)nc1SCC(=O)c1cccs1	-5.05% [at 1.84 µM] (inactive)	–
CC1=CC(=C(C#N)c2nc3ccccc3s2)C=C(C)N1c1ccc(F)cc1F	34.3% (inactive)	–
Cc1ccc(NC(=O)CN2C(=O)CC(C)Sc3ccccc32)c(C)c1 (centres undefined)	-6.72% (inactive)	–
Clc1ccc(-n2nnnc2-c2cnc(-c3ccccn3)nc2-c2cccs2)cc1	-18.6% (inactive)	–
Cc1ccc(NC(=O)c2sc3nc(N)c(C#N)cc3c2N)cc1	9.07% [at 1.84 µM] (inactive)	–
CCN(C(=O)Cn1c(=O)nc(-c2ccccc2)c2cc(Cl)ccc21)c1cccc(C)c1	–	12.6 µM (active)
COc1ccc(OCCCn2c(C3CC(=O)N(c4ccc(F)cc4)C3)nc3ccccc32)cc1 (centres undefined)	-24.9% (inactive)	–
COc1ccc(C(=O)Nc2onc3c2CCCC3)cc1	–	7.94 µM (active)
CCc1ccc(CNC(=O)c2cc3cc4ccc(OC)cc4nc3o2)cc1	-17.3% (inactive)	–

SMILES	activity, negative = cell killing	Potency
CCc1ccc(C2CC(=O)c3c([nH]c(C(=O)OCc4ccc(C)cc4)c3C)C2)cc1 (centres undefined)	15.3% (inactive)	–
COc1ccccc1-c1cc(C(F)(F)F)nc(S(=O)(=O)CCCC(=O)Nc2cc(C)ccc2O)n1	–	22.4 µM (active)
O=S(=O)(NN=C1CCCCCCC1)c1ccc(Br)cc1	-8.87% (inactive)	–
COc1ccc(-c2csc(NC(=O)COC(=O)Cc3ccc(Cl)cc3Cl)n2)cc1	9.52% (inactive)	–
O=C(CNS(=O)(=O)c1cccs1)N1CCN(c2ccccc2Cl)CC1	-5.35% (inactive)	–
O=C(Nc1ccc2c(c1)OCO2)c1cc(-c2cccc(Cl)c2)on1	-4.53% (inactive)	–
Cc1cc(C)cc(C(=O)N2CCN=C2SCc2ccc([N+](=O)[O-])cc2)c1	-7.93% (inactive)	–
CCCCCCCCC(=O)NCCOc1ccccc1	25.4% (inactive)	–
O=C(O)c1ccc(CSc2nc3cccnc3n2Cc2cccc(F)c2)cc1	-10.2% (inactive)	–
O=C(CN1C(=O)CCn2nc(-c3ccccc3)cc21)NCc1ccccc1	-23.9% (inactive)	–
COCCN(Cc1ccco1)C(=O)Cn1ncc2c([nH]c3ccccc32)c1=O	-13.3% (inactive)	–
Cc1c(C(=O)NCCCc2ccccc2)cccc1[N+](=O)[O-]	-7.93% [at 1.84 µM] (inactive)	–
Cc1c(Cl)cccc1NC(=O)c1noc2c1CCCC2	-12.7% (inactive)	–
O=C(NCCc1ccc(Cl)cc1)c1ccc2nc(CCc3ccccc3)oc2c1	0.294% (inactive)	–
COc1ccc(OC)c(NC(=O)CSC2=Nc3ccccc3C3=NC(CC(=O)NCCc4ccccc4)C(=O)N23)c1 (centres undefined)	11.4% (inactive)	–
Cc1ccc(CNC(=O)CCc2c(C)nc3c(c(C)nn3-c3ccccc3)c2C)cc1	-14.7% (inactive)	–
Cc1cc(C)c(/C=C/c2onc(C)c2S(=O)(=O)N2CCC(C(=O)Nc3ccc(Cl)cc3C)CC2)c(C)c1	-11.9% (inactive)	–
CC(=O)Nc1ccc(S(=O)(=O)N2CCN(c3ccc([N+](=O)[O-])c(NCCN4CCOCC4)c3)CC2)cc1	12.1% (inactive)	–
COc1cccc(Nc2nc3ccccc3c3nncn23)c1	-29.5% (inactive)	–
Cc1c(NC(=O)C(C)(C)C)cccc1-c1nc2ccccc2s1	–	15.8 µM (active)
CCOc1ccc(N(Cc2ccccc2)C(=O)c2nc(SCC)ncc2Cl)cc1	35.2% (inactive)	–
Cc1nn2c(=O)cc(COC(=O)c3cccc(NC(=O)COc4ccccc4Cl)c3)nc2s1	–	6.31 µM (active)
Cc1c(NC(=O)Cc2ccccc2)cccc1-c1nc2cccnc2s1	3.6% (inactive)	–
Cc1ccc(C(=O)Nc2ccc3[nH]c(=O)c(=O)[nH]c3c2)cc1	16.2% (inactive)	–
CCC1CCCCN1C(=S)Nc1ccc(SC(F)F)cc1 (centres undefined)	-0.151% (inactive)	–
Cc1noc(COc2ccccc2OCc2onc(C)c2Cl)c1Cl	4.54% (inactive)	–

SMILES	activity, negative = cell killing	Potency
COc1ccc(-c2cc(C(=O)Nc3sc4c(c3C(N)=O)CCCC4)no2)cc1	-15.4% (inactive)	–
O=C(N/N=C/c1cccc([N+](=O)[O-])c1)C1CC(=O)N(c2ccc(Br)cc2)C1 (centres undefined)	32.2% (inactive)	–
CCOc1ccc(NC(=O)CN(Cc2ccccc2)S(=O)(=O)c2ccc(Cl)cc2)cc1	-6.25% (inactive)	–
CC1CCc2noc(NC(=O)c3ccc([N+](=O)[O-])cc3)c2C1 (centres undefined)	5.3% (inactive)	–
CCc1nnc(SCC(=O)Nc2cc(OC)ccc2OC)nc1CC	-14.4% (inactive)	–
Cc1cccc2nc(-c3ccc(Cl)s3)c(Nc3ccc4c(c3)OCCO4)n12	-3.18% (inactive)	–
Cc1ccc(Nc2nnc(-c3ccc(C)c(S(=O)(=O)N4CCCCC4)c3)c3ccccc23)cc1	4.35% (inactive)	–
COc1cc(Cl)c(C)cc1NC(=O)COC(=O)c1cc(SC)ccc1Cl	6.7% (inactive)	–
CCOc1ccc(CNC(=O)C2CCN(c3nnc(-n4cccc4CNc4ccc(C)cc4)s3)CC2)cc1OC	-31.7% (inactive)	–
Cc1cc(C)cc(NC(=O)CSc2nc(=O)n(CCN3CCOCC3)c3c2CCC3)c1	13.2% (inactive)	–
O=C(Nc1cc(C(F)(F)F)ccc1Cl)C(=O)N1CCCCC1	-3.07% [at 1.84 µM] (inactive)	–
COc1cc(C(=O)NCCc2csc3nc(-c4ccccc4C)nn23)cc(OC)c1OC	-2.62% (inactive)	–
Cc1cc2n(n1)C(c1cc(C(C)(C)C)c(O)cc1O)Nc1ccccc1-2 (centres undefined)	-1.76% (inactive)	–
O=C(COC(=O)c1cc2c(s1)CCCC2)NCc1ccccc1Cl	-13.8% (inactive)	–
O=C(CSc1ccc(C(F)(F)F)cc1[N+](=O)[O-])NCCOc1ccccc1	3.3% (inactive)	–
CCCCOC(=O)/C(C#N)=C/c1ccc(-c2cccc(C(F)(F)F)c2)o1	20.7% (inactive)	–
CCOc1ccc(NC(=O)Cn2cc(C(=O)c3ccc(C)cc3)c(=O)c3cc4c(cc32)OCCO4)cc1	2.66% (inactive)	–
O=C(NCc1ccccc1)c1cccc(NC(=O)N2CCSc3ncccc32)c1	4.35% (inactive)	–
Cc1ccc(S(=O)(=O)c2cn(Cc3ccccc3)c3cc(N4CCCC4)c(F)cc3c2=O)c(C)c1	-14.3% (inactive)	–
COc1ccc(NC(=O)c2cc3cc(C)ccc3n2C)cc1	-7.99% (inactive)	–
COc1ccc(-c2c3c(=O)n(C)c(=O)n(C)c3c3c(C)nc4ccccc4n23)cc1	-10.8% (inactive)	–
COc1cc(Cl)c(C)cc1NC(=O)CCc1nc2cccnc2n1Cc1cccs1	22.6% (inactive)	–
COc1ccccc1Nc1c2c(nc3ccc(NC(=O)/C=C/c4cc(OC)c(OC)c(OC)c4)cc13)CCCC2	–	10 µM (active)
O=c1n(Cc2cccc(C(F)(F)F)c2)c2ccccc2c2nc(-c3ccccc3)nn12	2.19% (inactive)	–
Cc1ccc(Cl)cc1N1CCN(C(=O)CN2C(=O)COc3ccc(S(=O)(=O)N4CCOCC4)cc32)CC1	-21.1% (inactive)	–
CN(C(=O)c1c(Cl)cnn1C)C12CC3CC(CC(C3)C1)C2	17.1% [at 1.84 µM] (inactive)	–

SMILES	activity, negative = cell killing	Potency
Cc1ccccc1CNC(=O)CSc1nnc(C)c2c(C)n(-c3ccccc3)nc12	30.6% (inactive)	–
COc1ccc(CNC(=O)c2ccc3c(O)c(S(=O)(=O)c4ccccc4)c(=O)[nH]c3c2)cc1	-10.1% (inactive)	–
COc1ccc(OC)c(-c2nc(C(N)=O)c3c(n2)n(-c2ccc4c(c2)OCO4)c(=O)n3C)c1	-6.52% (inactive)	–
COc1ccccc1Nc1cc(C(=O)NCCCN(C)C2CCCCC2)c2ccccc2n1	–	12.6 µM (active)
Cc1ccc(Nc2c(-c3ccc(C)s3)nc3ccccn23)cc1	-7.56% (inactive)	–
CCC(C(=O)Nc1cccc(-c2nc3cccnc3s2)c1C)c1ccccc1 (centres undefined)	6.12% (inactive)	–
Cc1ccc(CN(C(=O)COc2ccc(Cl)cc2C)C2CCS(=O)(=O)C2)o1 (centres undefined)	1.18% (inactive)	–
Fc1ccc(Nc2nc(SCc3ccccc3Cl)nc3ccccc23)cc1	-16.2% (inactive)	–
CCN1CCN(C(=O)C2(NC(=O)Nc3cccc(F)c3)CCCCC2)CC1	-11.5% (inactive)	–
Cc1ccc(Nc2c(-c3ccc(C)cc3)nc3cnccn23)cc1	44.7% (inactive)	–
C=CCn1c(SCC(N)=O)nnc1-c1cc2c(s1)CCC(CC)C2 (centres undefined)	-6.46% (inactive)	–
O=C(Cn1ncc2c3ccccc3n(Cc3ccccc3)c2c1=O)NC1CCCCCC1	-12.2% (inactive)	–
CCn1c2ccccc2c2nnc(N3CCN(c4cc(C)ccc4C)CC3)nc21	23.4% (inactive)	–
CC(C)(C)NC(=O)CSc1nc(-c2ccc(F)cc2)cc(C(F)(F)F)n1	20.5% (inactive)	–
CC(C)c1ccc(NC(=O)c2ccc3c(O)c(S(=O)(=O)c4ccccc4)c(=O)[nH]c3c2)cc1	–	7.94 µM (active)
O=C(NC1CCCCC1)c1ccc(Cn2c(SCc3ccccc3)nc3cccnc32)cc1	-16.3% (inactive)	–
CCOC(=O)/C(C#N)=C/c1ccc(N2CCN(Cc3ccccc3)CC2)cc1	2.74% [at 1.84 µM] (inactive)	–
CCOc1ccc(-c2nonc2NC(=O)c2oc3ccc(CC)cc3c2C)cc1	-18.4% (inactive)	–
COc1ccc2c(c1)c(N1CCCC1=O)c(C(=O)Nc1ccccc1C(F)(F)F)n2C	-2.55% (inactive)	–
Cc1c(NC(=O)c2cc(-c3ccc(Br)cc3)on2)c(=O)n(-c2ccccc2)n1C	16.8% (inactive)	–
Cc1ccc(-c2nnc(Nc3cccc(Br)c3)c3ccccc23)cc1S(=O)(=O)NCC1CCCO1 (centres undefined)	13.7% (inactive)	–
Nc1nnc(SCC(=O)Nc2ccc3nc(SCC(=O)Nc4ccccc4)sc3c2)s1	-13.2% (inactive)	–
Cc1cccc(NC(=S)Nc2ccc3cn[nH]c3c2)c1	13% (inactive)	–
Cc1ccc(-c2nn3c(=O)cc(CN4CCN(S(=O)(=O)c5ccc(Cl)cc5)CC4)nc3s2)cc1	-26.2% (inactive)	–
COc1cc(C(=O)N2CCN(c3ccc(Nc4ccc(C)cc4)nn3)CC2)cc(OC)c1OC	21.3% (inactive)	–
CCCCN1CC(c2nc3ccccc3n2CCCCOc2ccc(C)cc2C)CC1=O (centres undefined)	15.7% (inactive)	–
